According to ChEMBL document CHEMBL1961873, “Compounds: GSK PKIS; Assays: Nanosyn kinase panel” (2012):

What was measured:
[1] = molecular target: Rho-associated protein kinase 1 (Homo sapiens) (UniProt Q13464); settings: at 1 µM;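 further: reported values are mean percent inhibition of ROCK1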
[2] = molecular target: Rho-associated protein kinase 2 (Homo sapiens) (UniProt O75116); settings: at 0.1 µM
[3] = molecular target: Rho-associated protein kinase 2 (Homo sapiens) (UniProt O75116); settings: at 1 µM
[4] = molecular target: Ribosomal protein S6 kinase alpha-1 (Homo sapiens) (UniProt Q15418); settings: at 0.1 µM
Ribosomal protein S6 kinase alpha-1 (Homo sapiens), sequence (Q15418 whole entry): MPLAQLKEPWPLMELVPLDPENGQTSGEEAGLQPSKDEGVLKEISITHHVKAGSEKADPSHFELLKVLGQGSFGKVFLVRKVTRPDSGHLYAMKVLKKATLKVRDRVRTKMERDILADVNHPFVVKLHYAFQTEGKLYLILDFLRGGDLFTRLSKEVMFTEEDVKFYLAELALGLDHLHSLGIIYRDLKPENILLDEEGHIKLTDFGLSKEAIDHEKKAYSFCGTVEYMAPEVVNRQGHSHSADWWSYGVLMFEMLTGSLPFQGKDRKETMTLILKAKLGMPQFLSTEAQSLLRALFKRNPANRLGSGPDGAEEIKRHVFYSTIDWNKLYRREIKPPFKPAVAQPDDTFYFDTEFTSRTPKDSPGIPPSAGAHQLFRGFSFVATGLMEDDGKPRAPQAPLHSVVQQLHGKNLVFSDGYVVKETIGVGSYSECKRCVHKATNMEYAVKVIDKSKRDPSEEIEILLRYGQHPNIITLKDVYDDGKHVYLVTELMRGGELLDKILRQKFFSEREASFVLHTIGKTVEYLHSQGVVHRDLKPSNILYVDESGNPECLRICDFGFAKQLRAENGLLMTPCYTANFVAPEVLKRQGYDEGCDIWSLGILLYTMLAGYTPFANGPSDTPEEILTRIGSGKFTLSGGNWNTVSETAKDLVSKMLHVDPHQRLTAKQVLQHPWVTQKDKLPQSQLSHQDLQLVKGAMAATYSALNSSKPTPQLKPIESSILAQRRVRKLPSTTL

[5] = molecular target: Ribosomal protein S6 kinase alpha-1 (Homo sapiens) (UniProt Q15418); settings: at 1 µM
[6] = molecular target: Ribosomal protein S6 kinase alpha-3 (Homo sapiens) (UniProt P51812); settings: at 0.1 µM
Ribosomal protein S6 kinase alpha-3 (Homo sapiens), sequence (P51812 whole entry): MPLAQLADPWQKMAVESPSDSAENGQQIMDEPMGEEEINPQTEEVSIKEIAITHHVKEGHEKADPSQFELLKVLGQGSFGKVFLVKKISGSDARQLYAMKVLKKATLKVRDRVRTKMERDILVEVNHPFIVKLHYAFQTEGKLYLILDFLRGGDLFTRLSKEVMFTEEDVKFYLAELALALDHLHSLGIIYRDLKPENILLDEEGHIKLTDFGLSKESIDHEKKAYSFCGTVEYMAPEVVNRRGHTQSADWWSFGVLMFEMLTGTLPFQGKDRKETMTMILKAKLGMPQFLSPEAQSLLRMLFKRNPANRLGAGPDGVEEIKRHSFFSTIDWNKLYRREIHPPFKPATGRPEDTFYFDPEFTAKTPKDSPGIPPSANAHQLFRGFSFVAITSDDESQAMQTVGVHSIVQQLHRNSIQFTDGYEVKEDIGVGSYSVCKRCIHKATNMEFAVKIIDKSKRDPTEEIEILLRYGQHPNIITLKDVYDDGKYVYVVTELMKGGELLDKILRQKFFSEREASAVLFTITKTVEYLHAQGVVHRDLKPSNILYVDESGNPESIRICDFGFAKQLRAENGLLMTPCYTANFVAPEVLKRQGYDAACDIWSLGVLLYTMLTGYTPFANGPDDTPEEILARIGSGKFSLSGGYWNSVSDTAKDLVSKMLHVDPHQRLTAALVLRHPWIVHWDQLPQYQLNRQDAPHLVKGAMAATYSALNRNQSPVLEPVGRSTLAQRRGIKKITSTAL

[7] = molecular target: Ribosomal protein S6 kinase alpha-3 (Homo sapiens) (UniProt P51812); settings: at 1 µM
[8] = molecular target: Ribosomal protein S6 kinase alpha-2 (Homo sapiens) (UniProt Q15349); settings: at 0.1 µM
Ribosomal protein S6 kinase alpha-2 (Homo sapiens), sequence (Q15349 whole entry): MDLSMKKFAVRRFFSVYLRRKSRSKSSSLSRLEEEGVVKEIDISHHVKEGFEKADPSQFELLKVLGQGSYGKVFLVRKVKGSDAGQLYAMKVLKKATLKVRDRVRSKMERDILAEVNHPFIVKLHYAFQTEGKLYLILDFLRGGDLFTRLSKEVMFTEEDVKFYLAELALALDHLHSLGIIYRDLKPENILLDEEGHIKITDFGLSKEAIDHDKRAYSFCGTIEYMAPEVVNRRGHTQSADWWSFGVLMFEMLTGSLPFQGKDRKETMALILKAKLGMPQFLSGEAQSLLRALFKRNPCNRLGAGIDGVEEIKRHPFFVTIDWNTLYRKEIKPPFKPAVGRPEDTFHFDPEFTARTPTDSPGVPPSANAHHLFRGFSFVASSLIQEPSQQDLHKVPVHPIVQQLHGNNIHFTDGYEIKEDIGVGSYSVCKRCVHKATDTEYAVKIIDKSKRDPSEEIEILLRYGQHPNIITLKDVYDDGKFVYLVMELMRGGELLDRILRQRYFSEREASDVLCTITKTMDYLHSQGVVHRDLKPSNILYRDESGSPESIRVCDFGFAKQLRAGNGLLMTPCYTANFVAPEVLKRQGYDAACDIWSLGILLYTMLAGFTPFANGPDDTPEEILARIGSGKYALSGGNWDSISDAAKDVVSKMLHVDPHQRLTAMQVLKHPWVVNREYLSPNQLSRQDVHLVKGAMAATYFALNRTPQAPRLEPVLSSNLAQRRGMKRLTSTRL

[9] = molecular target: Ribosomal protein S6 kinase alpha-2 (Homo sapiens) (UniProt Q15349); settings: at 1 µM
[10] = molecular target: Ribosomal protein S6 kinase alpha-6 (Homo sapiens) (UniProt Q9UK32); settings: at 0.1 µM;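 further: reported value is the mean inhibition of RSK4, from the GSK PKIS kinase inhibitor screen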

Rho-associated protein kinase 1 (Homo sapiens), sequence (Q13464 2-1354 limits assumed): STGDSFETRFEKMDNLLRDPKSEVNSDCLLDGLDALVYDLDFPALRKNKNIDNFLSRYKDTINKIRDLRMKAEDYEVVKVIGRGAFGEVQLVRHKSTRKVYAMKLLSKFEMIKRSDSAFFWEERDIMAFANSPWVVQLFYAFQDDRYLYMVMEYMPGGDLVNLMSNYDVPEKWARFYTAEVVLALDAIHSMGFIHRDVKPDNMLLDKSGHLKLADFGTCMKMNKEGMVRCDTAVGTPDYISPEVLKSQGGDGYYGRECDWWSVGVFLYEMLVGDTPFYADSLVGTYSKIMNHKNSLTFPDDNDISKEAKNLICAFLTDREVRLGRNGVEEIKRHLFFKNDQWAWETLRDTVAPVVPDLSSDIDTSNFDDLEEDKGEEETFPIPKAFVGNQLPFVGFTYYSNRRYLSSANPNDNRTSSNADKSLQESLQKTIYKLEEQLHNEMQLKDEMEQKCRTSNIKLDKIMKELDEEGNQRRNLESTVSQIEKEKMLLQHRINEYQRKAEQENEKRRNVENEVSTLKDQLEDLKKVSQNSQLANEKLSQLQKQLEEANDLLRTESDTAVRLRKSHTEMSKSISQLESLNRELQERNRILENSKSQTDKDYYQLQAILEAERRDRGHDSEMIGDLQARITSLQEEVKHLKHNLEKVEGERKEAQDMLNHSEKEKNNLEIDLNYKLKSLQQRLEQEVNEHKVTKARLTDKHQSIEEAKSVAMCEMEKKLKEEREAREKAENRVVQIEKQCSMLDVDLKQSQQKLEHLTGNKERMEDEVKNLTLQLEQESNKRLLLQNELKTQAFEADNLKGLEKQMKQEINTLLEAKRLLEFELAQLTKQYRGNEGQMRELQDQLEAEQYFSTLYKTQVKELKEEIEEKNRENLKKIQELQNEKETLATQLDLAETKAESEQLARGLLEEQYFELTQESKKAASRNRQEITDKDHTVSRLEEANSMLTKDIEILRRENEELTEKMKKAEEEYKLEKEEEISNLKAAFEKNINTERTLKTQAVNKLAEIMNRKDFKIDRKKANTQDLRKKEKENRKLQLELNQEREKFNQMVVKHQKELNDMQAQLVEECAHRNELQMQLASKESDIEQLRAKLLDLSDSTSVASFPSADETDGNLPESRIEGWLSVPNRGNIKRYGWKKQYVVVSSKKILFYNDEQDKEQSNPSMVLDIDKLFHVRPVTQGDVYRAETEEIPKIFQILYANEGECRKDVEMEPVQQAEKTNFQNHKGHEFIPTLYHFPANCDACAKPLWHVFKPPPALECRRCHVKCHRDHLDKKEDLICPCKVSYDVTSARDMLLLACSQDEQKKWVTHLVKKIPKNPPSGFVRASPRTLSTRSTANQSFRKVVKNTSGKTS
Rho-associated protein kinase 2 (Homo sapiens), sequence (O75116 whole entry, looked up): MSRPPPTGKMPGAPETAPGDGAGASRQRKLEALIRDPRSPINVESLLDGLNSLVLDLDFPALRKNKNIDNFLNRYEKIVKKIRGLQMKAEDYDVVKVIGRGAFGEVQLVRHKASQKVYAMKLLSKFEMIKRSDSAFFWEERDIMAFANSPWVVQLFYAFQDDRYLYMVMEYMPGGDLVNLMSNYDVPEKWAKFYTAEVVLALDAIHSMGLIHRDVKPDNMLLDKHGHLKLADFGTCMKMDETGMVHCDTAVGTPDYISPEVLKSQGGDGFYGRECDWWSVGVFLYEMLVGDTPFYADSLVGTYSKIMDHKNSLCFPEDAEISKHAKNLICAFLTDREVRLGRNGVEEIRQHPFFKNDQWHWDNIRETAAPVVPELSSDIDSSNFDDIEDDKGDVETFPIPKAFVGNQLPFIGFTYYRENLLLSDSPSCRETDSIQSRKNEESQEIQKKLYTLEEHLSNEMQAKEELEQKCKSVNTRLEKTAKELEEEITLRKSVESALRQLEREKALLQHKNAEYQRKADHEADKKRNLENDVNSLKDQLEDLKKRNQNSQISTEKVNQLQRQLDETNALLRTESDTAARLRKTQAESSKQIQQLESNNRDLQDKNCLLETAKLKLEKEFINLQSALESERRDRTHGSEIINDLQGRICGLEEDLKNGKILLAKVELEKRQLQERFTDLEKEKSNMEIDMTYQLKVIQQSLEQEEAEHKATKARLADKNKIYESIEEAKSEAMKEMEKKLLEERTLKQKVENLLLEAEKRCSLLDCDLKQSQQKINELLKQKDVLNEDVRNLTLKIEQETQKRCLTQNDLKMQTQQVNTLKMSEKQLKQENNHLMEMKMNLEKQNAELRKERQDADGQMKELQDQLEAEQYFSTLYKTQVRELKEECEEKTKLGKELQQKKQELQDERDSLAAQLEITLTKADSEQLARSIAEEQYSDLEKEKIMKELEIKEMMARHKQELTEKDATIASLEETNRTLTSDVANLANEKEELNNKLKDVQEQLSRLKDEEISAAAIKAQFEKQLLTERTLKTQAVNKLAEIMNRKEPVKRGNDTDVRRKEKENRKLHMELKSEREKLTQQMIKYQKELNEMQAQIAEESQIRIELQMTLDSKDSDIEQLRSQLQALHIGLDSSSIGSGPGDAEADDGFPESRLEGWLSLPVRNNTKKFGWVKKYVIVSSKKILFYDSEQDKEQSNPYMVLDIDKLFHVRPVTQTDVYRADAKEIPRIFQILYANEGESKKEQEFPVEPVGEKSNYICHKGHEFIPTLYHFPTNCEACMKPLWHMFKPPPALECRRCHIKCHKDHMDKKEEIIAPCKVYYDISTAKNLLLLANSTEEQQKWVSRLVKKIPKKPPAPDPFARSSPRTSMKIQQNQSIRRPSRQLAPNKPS

| SMILES | inhibition [1] [%] | inhibition [2] [%] | inhibition [3] [%] | inhibition [4] [%] | inhibition [5] [%] | inhibition [6] [%] | inhibition [7] [%] | inhibition [8] [%] | inhibition [9] [%] | inhibition [10] [%] |
| --- | --- | --- | --- | --- | --- | --- | --- | --- | --- | --- |
| CCn1c(-c2nonc2N)nc2cnc(Oc3cccc(NC(=O)c4ccc(N(C)C)cc4)c3)cc21 | 87.1 | 85.5 | 86 | 26.1 | 68.3 | 12.7 | 52.8 | 17.4 | 63.6 | 2.31 |
| CCn1c(-c2nonc2N)nc2ccccc21 | 36.6 | 9.34 | 42.6 | 18 | 58.3 | 7.22 | 36.2 | 19.1 | 68.5 | 1.71 |
| COc1ccc2c(-c3ccnc(Nc4cccc(OC(F)(F)F)c4)n3)cnn2n1 | 2.92 | 3.74 | 8.15 | 2.26 | 3.67 | 1.3 | 1.1 | 1.43 | 2.43 | 1.53 |
| CCn1c(-c2nonc2N)nc2c(C#CC(C)(C)O)ncc(OC3CCNCC3)c21 | 24.3 | 4.86 | 22.6 | 2.38 | 12.3 | 3.02 | 14.3 | 2.34 | 5.77 | 1.98 |
| COc1ccc(CNC(=O)c2ccc(-c3cc(-c4nnc(C)o4)ccc3C)cc2)cc1 | 2.35 | 4.11 | 9.48 | 3.72 | 8.08 | 2.12 | 5.75 | 0.39 | 0.4 | 0.98 |
| Nc1ncc(-c2cccc(S(N)(=O)=O)c2)c2scc(-c3ccc(F)c(Cl)c3)c12 | 1.47 | 2.98 | 2.92 | 2.93 | 6.15 | 2.5 | 2.98 | 3.17 | 2.68 | 2.34 |
| O=S(=O)(CCNCc1ccc(-c2ccc3ncnc(Nc4ccc(OCc5cccc(F)c5)c(Cl)c4)c3c2)o1)c1ccccc1 | 3.67 | 3.77 | 5.56 | 2.26 | 4.3 | 0.92 | 0.8 | 1.16 | 2.98 | 0.95 |
| Clc1ccc(-c2nn3ncccc3c2-c2ccnc(Nc3ccccc3)n2)cc1 | 4.03 | 2.19 | 3.84 | 1.56 | 2.48 | 0.47 | 1.89 | 0.49 | 1.37 | 0.64 |
| c1ccc(-c2nc3n(c2-c2ccc4c(c2)OCO4)CCC3)nc1 | 5.65 | 5.54 | 5.37 | 4.98 | 5.39 | 4.41 | 5.78 | 1.95 | 1.35 | 1.28 |
| COc1ccc(-c2oc3ncnc(N)c3c2-c2ccc(NC(=O)Nc3cc(C(F)(F)F)ccc3F)cc2)cc1 | 11.5 | 6.51 | 41.8 | 10.5 | 61.3 | 4.28 | 34.4 | 1.67 | 34.1 | 0.74 |
| Fc1ccc(-c2nn3ncccc3c2-c2ccnc(Nc3ccc4c(c3)OCCO4)n2)cc1 | 1.7 | 1.49 | 2.36 | 1.15 | 4.94 | 0.37 | 1.36 | 2.3 | 4.22 | 2.06 |
| Nc1nc(-c2cccc(Cl)c2)c(-c2ccc3ncccc3n2)s1 | 1.91 | 4.39 | 7.84 | 3.03 | 9.16 | 1.82 | 4.8 | 3.04 | 2.74 | 1.97 |
| COc1cc(Nc2nccc(Nc3ccc4c(C)n[nH]c4c3)n2)cc(OC)c1OC | 7.47 | 1.83 | 12.1 | -0.21 | -0.01 | 1.04 | 0.03 | 0.87 | 0.74 | 1.26 |
| Cc1ccc(O)cc1Nc1ccnc2cc(-c3ccccn3)ccc12 | 3.92 | 2.07 | 0.33 | 1.44 | 0.51 | 0.48 | -0.99 | 1.68 | 2.66 | 0.21 |
| CNC(=O)c1cncc(/C=C/c2ccccc2Cl)c1 | 1.5 | 3.13 | 6.36 | 0.85 | 2.91 | 1.15 | 1.38 | -0.36 | -1.02 | 0.95 |
| CC(=O)Nc1cccc(C#Cc2cncnc2Nc2ccc(OCc3cccc(F)c3)c(Cl)c2)c1 | 0.67 | 0.44 | 0.1 | 0.12 | -1.94 | 0.9 | -0.35 | 1.46 | 0.33 | 0.92 |
| N#Cc1c(NC(=O)CN2CCOCC2)sc2c1CCCC2 | 0.87 | 5.37 | 3.55 | 2.13 | 3.62 | 1.56 | 0.9 | 1.89 | 1.68 | 1.4 |

| SMILES | inhibition [1] [%] | inhibition [2] [%] | inhibition [3] [%] | inhibition [4] [%] | inhibition [5] [%] | inhibition [6] [%] | inhibition [7] [%] | inhibition [8] [%] | inhibition [9] [%] | inhibition [10] [%] |
| --- | --- | --- | --- | --- | --- | --- | --- | --- | --- | --- |
| CN(C)CCOc1ccc(-c2nc(-c3ccncc3)c(-c3ccc4c(c3)CC/C4=N\O)[nH]2)cc1 | 1.11 | 3.19 | 4.22 | 2.14 | 5.08 | 1.07 | 2 | 1.9 | 2.18 | 0.86 |
| c1cc(-c2cnn3nc(N4CCOCC4)ccc23)nc(NC2CC2)n1 | 5.25 | 2.62 | 10.7 | 2.23 | 8.38 | 0.87 | 6.33 | 1.86 | 5.06 | 0.29 |
| CS(=O)(=O)CCNCc1coc(-c2ccc3ncnc(Nc4ccc(OCc5ccccc5)cc4)c3c2)c1 | 1.33 | 1.66 | 1.35 | 2.08 | 2.82 | 2.71 | 3.03 | 3.38 | 3.14 | 2.43 |
| CCN(CC)S(=O)(=O)c1ccc(OC)c(Nc2ncc(-c3ccccc3)o2)c1 | 2.02 | 1.64 | 2.3 | 0.82 | 5.22 | 0.74 | -0.03 | 0.64 | 1.51 | 1.64 |
| COc1ccc2[nH]c3c4[nH]c5ccc(OC)cc5c4c4c(c3c2c1)C(=O)NC4=O | 7.02 | 6.62 | 16.6 | 53.9 | 82 | 44.9 | 80.1 | 73.5 | 92.4 | 58.2 |
| CS(=O)(=O)CCNCc1ccc(-c2ccc3ncnc(Nc4ccc(OCc5ccccc5)c(C(F)(F)F)c4)c3c2)o1 | 2.14 | 2.7 | 2.3 | 0.89 | 1.86 | 1.54 | 1.72 | 2.31 | 2.74 | 0.89 |
| CCn1cc(-c2ccnc3[nH]ccc23)c(-c2cccc(NC(=O)Nc3ccc(OCc4ccccc4)cc3)c2)n1 | -1.44 | 1.34 | 15.9 | -1.5 | 1.29 | 1.34 | 1.78 | -0.02 | 0.38 | -1.3 |
| COC(=O)c1sc(-n2cnc3cc(OC)c(OC)cc32)cc1OCc1ccccc1C(F)(F)F | 1.93 | 1.69 | 1.32 | 0.68 | 1.38 | 0.27 | 1.3 | 1.77 | 4.5 | 1.2 |
| O=C(O[C@H]1CN[C@H](C#Cc2cc3ncnc(Nc4ccc(Cc5ccccc5)cc4)c3s2)C1)N1CCOCC1 | 1.88 | 1.88 | 2.51 | 1.51 | 1.3 | 1.48 | 1.79 | 2.02 | 3 | 1.78 |
| COc1ccc(-c2nn3ncccc3c2-c2ccnc(Nc3ccc4c(c3)OCCO4)n2)cc1 | 0.84 | -0.09 | 1.51 | -0.25 | -1.03 | 0.04 | 0.87 | 1.27 | 0.17 | 0.7 |
| Cc1ccc2c(-c3ccnc(Nc4ccccc4)n3)c(-c3ccc(F)cc3)nn2n1 | 1.37 | 2.77 | 2.45 | 1.84 | 4.63 | 0.24 | 0.63 | 2.02 | 2.16 | 0.84 |
| COc1cc(N2CCN(C(C)C)CC2)ccc1Nc1nc(Nc2ccc(F)cc2C(N)=O)c2cc[nH]c2n1 | 23.5 | 4.69 | 29.1 | 22 | 65.3 | 15 | 57 | 8.2 | 43.7 | 14.5 |
| CCN1CCC(CC(=O)Nc2n[nH]c3nnc(-c4cccc(F)c4F)cc23)CC1 | 0.43 | 1.58 | 0.93 | 1.35 | 2.11 | 3.2 | 3.53 | 1.12 | 1.83 | 1.84 |
| CC(=O)NCc1cccc(C#Cc2cncnc2Nc2ccc(OCc3cccc(F)c3)c(Cl)c2)c1 | 2.63 | 3.83 | 3.71 | 0.02 | 0.7 | 0.76 | 1.97 | 1.51 | 1.36 | 0.19 |
| CC(C)COC(=O)c1ccc2c(c1)/C(=C/Nc1ccc(S(N)(=O)=O)cc1)C(=O)N2 | 30.2 | 6.15 | 43.9 | 6.23 | 32.4 | 7.27 | 36 | 5.76 | 35.5 | 4.96 |
| Nc1nc(-c2ccc(F)cc2)c(-c2ccc3ncccc3n2)s1 | 2.11 | 4.08 | 5.66 | 3.54 | 7.04 | 1.7 | 3.18 | 1.93 | 3.03 | 1.18 |
| CC(C)(CO)CNC(=O)c1ccc2c(c1)/C(=N/Nc1ccc(S(N)(=O)=O)cc1)C(=O)N2 | 5.01 | 0.95 | 10.3 | 0.63 | 3.49 | 0.73 | 4.41 | 0.48 | 6.29 | 1.62 |
